Source: PubChem BioAssay AID1159580 (chemical genetic matrix, 2015)
Several values for one entry are separate records, joined by “and”; a condition that tells them apart may be missing. Equal entries are not always repeated. In all, about 5,500 compounds went through this assay and about 2,000 (36%) were called active. About 18% were inconclusive and are not listed. No stated cut-off is given here; in the data, active means normalized growth mostly below about 0.91 (no sharp cut-off); inconclusive means no clear call, values can overlap the other calls; inactive means mostly above about 0.92. The list shows a part of the results.

Assay: chemical genetic growth profiling, strain panel (AID 1159580);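 further: tested at 20 µM; growth read once vehicle control cultures reached saturation at 30 °C; 1 = growth at the plate median or of vehicle wells; lower values mean less growth of the strain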
Conditions: S. cerevisiae deletion strains, growth OD

Measured: normalized growth

CCN(CC)CCCC(C)Nc1c2ccc(Cl)cc2nc2ccc(OC)cc12 (stereo not drawn)
active: locus YER167W, strain BCK2, active compounds read low 0.641 | locus YGL078C, strain dbp3, active compounds read low 0.817 | locus YGL086W, strain mad1, active compounds read low 0.74 | locus YGL248W, strain PDE1, active compounds read low 0.735 | locus YGR078C, strain PAC10, active compounds read low 0.818 | locus YGR135W, strain pre9, active compounds read low 0.739 | locus YGR229C, strain SMI1, active compounds read low 0.754 | locus YGR252W, strain gcn5, active compounds read low 0.643 | locus YHR013C, strain ard1, active compounds read low 0.844 | locus YHR030C, strain SLT2, active compounds read low 0.911 and 0.737 | locus YHR079C, strain IRE1 (second series), active compounds read low 0.49 | locus YHR079C, strain IRE1, active compounds read low 0.761 | locus YHR094C, strain hxt1, active compounds read low 0.796 | locus YHR129C, strain ARP1, active compounds read low 0.809 | locus YHR200W, strain rpn10, active compounds read low 0.786 | locus YIL066C, strain RNR3, active compounds read low 0.798 | locus YIL125W, strain kgd1, active compounds read low 0.899 | locus YIR030C, strain dcg1, active compounds read low 0.768 | locus YJL095W, strain BCK1, active compounds read low 0.622 and 0.668 | locus YJL164C, strain tpk1, active compounds read low 0.911 | locus YJL187C, strain SWE1 (second series), active compounds read low 0.453 | locus YJR043C, strain POL32, active compounds read low 0.79 | locus YJR066W, strain TOR1, active compounds read low 0.558
inactive: locus YER002W, strain NOP16, active compounds read low 1 | locus YER015W, strain faa2, active compounds read low 1.01 | locus YER016W, strain bim1, active compounds read low 1.02 | locus YER110C, active compounds read low 0.908 | locus YER111C, strain swi4, active compounds read low 1.02 | locus YER155C, strain BEM2 (second series), active compounds read low 0.943 | locus YER155C, strain BEM2, active compounds read low 0.997 | locus YFR010W, strain ubp6, active compounds read low 0.988 | locus YGL167C, strain pmr1, active compounds read low 1.03 | locus YGL173C, strain kem1, active compounds read low 0.997 | locus YGL227W, strain vid30, active compounds read low 1.03 | locus YGL240W, strain doc1, active compounds read low 1 | locus YGL253W, strain hxk2, active compounds read low 0.975 | locus YHR027C, strain rpn1, active compounds read low 1.03 | locus YHR142W, strain chs7, active compounds read low 0.947 | locus YIL073C, strain SPO22, active compounds read low 0.69 | locus YJL092W, strain hpr5, active compounds read low 1.02 | locus YJL095W, strain BCK1 (second series), active compounds read low 1.03 | locus YJL115W, strain asf1, active compounds read low 1.03 | locus YJL129C, strain trk1, active compounds read low 1.02 | locus YJL134W, strain LCB3, active compounds read low 1.01 | locus YJL154C, strain vps35, active compounds read low 1.04 | locus YJL166W, strain qcr8, active compounds read low 0.942 | locus YJL168C, strain set2, active compounds read low 1.02 | locus YJL187C, strain SWE1, active compounds read low 1.01
